Screening results: PubChem BioAssay, several laboratories
Mcl-1 Bim block: inhibitors of Bim peptide binding to Mcl-1, primary screen, biochemical, bead-based flow cytometry, multiplex. Induced myeloid leukemia cell differentiation protein Mcl-1 (Homo sapiens), Q07820. Bim peptide-Mcl-1 binding. inhibition, % at 10 µM. 190,000 tested, 0.1% active; in the data active = inhibition above about 40%;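 note: 0% = no compound tracer wells and 100% = peptide blocker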
Mcl1-Noxa inh: Mcl-1/Noxa binding inhibitors, primary screen, biochemical, TR-FRET, 1536-well; Induced myeloid leukemia cell differentiation protein Mcl-1 (Homo sapiens), Q07820; TR-FRET Mcl-1/Noxa peptide binding, 2 h; inhibition, % at 21.7 µM; 220,000 tested, 1.5% active; AID 1022, 2008;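 active = compounds that cut the protein-peptide binding signal by more than 50% relative to plate controls in a single-dose test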;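 note: His-tagged Mcl-1 with rhodamine Noxa BH3 peptide and terbium anti-His antibody; 0% = Mcl-1 plus Noxa peptide wells and 100% = peptide-only wells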
Hck-Nef inh: inhibitors of Nef-activated human Hck kinase, primary screen, biochemical, Z-Lyte FRET, 384-well, Hck-YEEI. Recombinant Hck-YEEI plus Nef, Z-Lyte FRET kinase assay. 220,000 tested, 0.68% active. Tyrosine-protein kinase HCK (Homo sapiens), P08631. AID 463187, 2010. inhibition, % at 20 µM;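 active = Hck-Nef kinase inhibition above about 50%, limit read from the data; inactive = inhibition below that limit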;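 note: 0% = DMSO with Hck plus Nef and 100% = Hck alone without Nef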
Target sequence (P08631 whole entry, looked up): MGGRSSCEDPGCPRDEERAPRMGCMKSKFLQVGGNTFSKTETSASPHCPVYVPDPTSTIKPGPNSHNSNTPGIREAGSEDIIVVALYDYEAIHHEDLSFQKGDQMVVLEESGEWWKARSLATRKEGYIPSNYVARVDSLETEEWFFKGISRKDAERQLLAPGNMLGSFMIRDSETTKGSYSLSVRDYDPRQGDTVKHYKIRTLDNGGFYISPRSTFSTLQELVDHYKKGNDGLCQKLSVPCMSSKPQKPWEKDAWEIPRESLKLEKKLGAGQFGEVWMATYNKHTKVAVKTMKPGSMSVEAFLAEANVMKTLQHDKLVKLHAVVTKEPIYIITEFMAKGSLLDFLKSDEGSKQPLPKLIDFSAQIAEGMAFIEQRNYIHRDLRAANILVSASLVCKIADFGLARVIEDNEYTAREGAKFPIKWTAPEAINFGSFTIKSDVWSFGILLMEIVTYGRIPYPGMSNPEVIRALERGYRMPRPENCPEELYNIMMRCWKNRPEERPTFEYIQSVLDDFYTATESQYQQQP
Pf gametocyte: late stage P. falciparum gametocyte viability inhibitors, primary screen, ATP luminescence, HTS; AID 743093, 2013; inhibition, % at 10.9 µM; 150,000 tested, 0.065% active; P. falciparum stage V gametocytes, 24 h;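 active = inhibition above the mean plus 3 SD of compounds within the control limits, set per campaign, cut at about 38% in these data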;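 note: 0% = DMSO wells and 100% = medium only without gametocytes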
Mcl1 Bid PPI: Mcl-1/Bid binding inhibitors, primary screen, biochemical, TR-FRET, 1536-well; Induced myeloid leukemia cell differentiation protein Mcl-1 (Homo sapiens), Q07820; TR-FRET Mcl-1/Bid-Dy647 peptide binding; inhibition, % at 21.7 µM; 220,000 tested, 0.97% active; AID 1021, 2008;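 active = compounds that cut the binding signal by more than half at the single screening dose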;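 note: His-tagged Mcl-1 with europium anti-His antibody binding Bid BH3 peptide; 0% = Mcl-1 plus peptide wells and 100% = peptide-only wells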
14-3-3 Bad PPI: inhibitors of 14-3-3 zeta/Bad binding, primary screen, biochemical, TR-FRET, bovine 14-3-3 zeta. TR-FRET 14-3-3zeta/Dy647-pBad peptide displacement, 1 h. inhibition, % at 21.7 µM. 220,000 tested, 0.71% active. 14-3-3 protein zeta/delta (Bos taurus), P63103;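 active = inhibition above about 70%, limit read from the data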;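 note: 0% = full 14-3-3 plus peptide FRET controls and 100% = background without 14-3-3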
The depositor's hits bear a star; nt = not tested or not shown; + = active, no number. The list is not random: actives were taken first. Their share in the collection is about 2.9%.

SMILES	Mcl-1 Bim block	Mcl1-Noxa inh	Hck-Nef inh	Pf gametocyte	Mcl1 Bid PPI	14-3-3 Bad PPI
Cn1cc(CN2CCc3sccc3C2)c(-c2ccccc2F)n1	-2.0	22.5	-9.4	-4.7	-13.8	-9.8
O=C1/C(=C/c2cccs2)SC(=S)N1NS(=O)(=O)c1ccccc1	nt	21.5	77.6*	-11.7	29.9	2.2
COc1ccc(-c2nc(-c3ccc(Br)o3)no2)cc1OC	0.0	21.0	20.3	nt	56.3*	33.5
CCOc1ccc(N/C(=C(/C(Cl)=C(Cl)Cl)[N+](=O)[O-])n2cncn2)cc1	6.0	38.0	3.3	nt	77.2*	67.2
O=C(Cn1cnc2scc(-c3cccc([N+](=O)[O-])c3)c2c1=O)NCc1ccco1	-1.0	66.8*	54.0*	18.6	-24.5	15.8
CCOC(=O)C1CCN(c2c(NCCCN3CCCCC3)c(=O)c2=O)CC1	nt	-10.6	17.9	-11.3	-86.5	-2.6
COc1ccc(N2CCN(CCNS(=O)(=O)c3cccc4nsnc34)CC2)cc1	-2.0	10.2	2.0	16.5	-35.5	0.0
COc1cccc(NC(=S)N(CCCN2CCCC(C)C2)Cc2cccs2)c1 (centres undefined)	1.0	-4.3	-16.4	25.0	-18.8	-4.5
O=C1CSCN1c1ccc(Cl)cc1	0.0	-1.2	5.4	-22.1	-15.8	0.0
Cc1nc(N2CCOCC2)c2oc3ccccc3c2n1	-3.0	9.4	1.9	10.7	-1.0	4.6
COc1ccc(C2(CNC(=O)c3ccccc3)CCCC2)cc1OC	nt	nt	nt	-0.2	nt	nt
CC(/C=N/n1c(-c2ccc(Cl)cc2)n[nH]c1=S)=C\c1ccco1	-3.0	63.6*	11.8	-7.7	24.0	0.0
COc1ccc(-c2cc(C(F)F)n3ncc(C(=O)N4CCSCC4)c3n2)cc1	-2.0	-20.1	3.3	nt	-1.4	10.0
CCOC(=O)C1=C(O)/C(=C/c2ccc(C)o2)SC1=NC(=O)c1ccccc1C	nt	nt	55.3*	nt	nt	nt
CCN(CC)Cc1c(O)c(Cl)cc2c(C)cc(=O)oc12	0.0	15.3	+	nt	-35.8	10.7
Cc1cc(N/N=C/c2ccc(O)c(C)c2O)nc(-c2ccccc2O)n1	-2.0	89.2*	1.1	nt	74.6*	26.2
COc1ccc(N(CC(=O)Nc2ccc(S(=O)(=O)N3CCOCC3)cc2)S(=O)(=O)c2ccc(F)cc2)cc1	-3.0	0.1	-0.7	-3.6	-31.6	-7.4
Cc1cc(C)nc(/N=C(\N)N2CCc3ccccc32)n1	49.0*	9.0	-10.6	5.9	-30.6	-9.2
COc1ccc(-c2nnc(-c3ccc(Br)o3)o2)cc1OC	-4.0	8.0	1.2	-4.4	-1.6	8.8
Cc1ccc(N2C(=O)c3cccc4c(N)ccc(c34)C2=O)c2cccnc12	nt	-16.1	-28.6	13.0	-59.2	2.8
CCOC(=O)C1CCCN(c2nc(C)nc3c2oc2ccccc23)C1 (centres undefined)	0.0	22.9	0.6	nt	14.1	82.8*
COCCn1c(C)cc(C(=O)CSc2nc3ccccc3c(=O)[nH]2)c1C	-2.0	60.6*	0.3	19.5	-46.3	-17.4
Cc1cccc(OCCCC(=O)Nc2ccc3c(c2)OCO3)c1	-3.0	10.7	-1.1	nt	-18.3	-8.3
CCOC(=O)Nc1ccc2c(c1)nc(CN1CCN(C(C)=O)CC1)n2C	-1.0	-0.2	-7.6	nt	-21.4	-8.2
Cc1cccc(OCC(=O)N(C)CCc2ccccn2)c1	0.0	12.1	-21.2	-4.2	57.5*	71.2*
SMILES	Mcl-1 Bim block	Mcl1-Noxa inh	Hck-Nef inh	Pf gametocyte	Mcl1 Bid PPI	14-3-3 Bad PPI
Cc1ccc(Nc2nnc(SC3CCOC3=O)s2)c(C)c1 (centres undefined)	-3.0	-1.5	-2.3	nt	-5.8	79.7*
CCCCCn1c(N)c(-c2nc3ccccc3o2)c2c([N+](=O)[O-])nn(CC)c(=O)c21	2.0	97.3*	2.2	-9.4	60.5*	33.8
COc1ccc(CN2CCSCC2)cc1O	-1.0	18.1	0.8	-8.2	-6.9	76.4*
O=c1c2ccccc2nc2n1CCC2	-3.0	40.8	-0.5	nt	96.0*	93.7*
O=C(NNc1c2ccccc2nc2ccccc12)c1ccccc1Cl	nt	nt	nt	14.9	nt	nt
Cc1ccc(S(=O)(=O)NCCN=C(CN2CCOCC2)NS(=O)(=O)c2ccc(C)cc2)cc1	-1.0	1.3	-0.3	13.5	-5.8	-11.6
Cc1ccccc1CSc1nc2ccccc2c(=O)[nH]1	-2.0	9.9	-1.4	2.6	-19.6	6.2
O=[N+]([O-])c1ccc(NC(=S)NCCc2ccc(F)cc2)cc1	-16.0	51.5*	-0.1	nt	5.6	-12.2
O=c1c2ccccc2[nH]c2ccc(F)cc12	-2.0	7.3	71.0*	18.2	-32.0	-8.8
Cc1nc(CNC(=O)c2ccccc2OC2CCN(S(C)(=O)=O)CC2)cs1	-5.0	-9.3	16.9	-22.1	-4.8	6.1
CCCC(c1nnnn1C(C)(C)CC)N1CCN(C2CCCC2)CC1 (centres undefined)	0.0	20.5	1.2	-6.4	-8.5	73.0*
O=C(O)c1ccc(Sc2ccccn2)c([N+](=O)[O-])c1	-2.0	9.0	-1.5	4.0	-19.1	-5.2
O=C(NC(Cc1ccccc1)C(=O)O)c1ccc(S(=O)(=O)N2CCCCC2)cc1 (centres undefined)	2.0	17.6	3.3	nt	99.2*	-4.2
Cc1cccc(-c2n[nH]c(=S)n2C)c1	-4.0	13.2	14.2	10.0	-29.2	-1.2
CCOC(=O)C1CCN(c2nc(C)nc3c2oc2ccccc23)CC1	-1.0	6.8	nt	nt	39.9	69.3
N#CC(C#N)=C1c2cc(S(=O)(=O)NCCO)ccc2-c2ccc(S(=O)(=O)NCCO)cc21	nt	-14.6	4.9	-6.8	-32.4	-0.7
O=C1Nc2ccc(S(=O)(=O)N3CCCC3)c3cccc1c23	-3.0	7.1	1.8	nt	-11.1	-1.5
O=C1OC(c2cccs2)=N/C1=C\c1ccc(-c2ccccc2Cl)o1	0.0	15.9	-0.1	nt	-41.8	-0.8
O=C(O)CC(CCc1ccccc1)OC1OC(CO)C(O)C(O)C1O (centres undefined)	nt	92.3*	49.3	nt	-60.0	18.9
Nc1cc2nsnc2cc1Br	0.0	61.1*	0.4	nt	-44.1	7.8
COc1ccc(CN2C(=O)NC(C)(c3ccc(C)cc3)C2=O)cc1F (centres undefined)	0.0	-1.4	23.3	-9.4	-11.4	-17.5
COc1cc(CN2CCSCC2)cc(OC)c1OC	-6.0	21.6	-0.6	26.4	21.5	44.1
